# Screens: PubChem BioAssay, National Center for Advancing Translational Sciences (NCATS)
# NIH3T3 tox = Cytotoxic Profiling in NIH 3T3 Cell Line of Diverse Libraries Using Quantitative High-Throughput Screening. Potency, µM (top dose mostly 96.7 µM), for the others: top-dose activity change, negative = cytotoxicity, most hits filed as inhibitors. AID 1345082, 2018. 4.3% of 94,000 active. NIH 3T3 viability, CellTiter-Glo ATP luminescence, 48-72 h; also: nearly all actives have a fitted effect of over 55% in size
#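 Cells were seeded at 400 per well, treated with pin-transferred compound, and kept 48 or 72 hr at 37 °C before CellTiter-Glo addition and luminescence imaging of cellular ATP.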
# hNpr1 antagonist = Natriuretic polypeptide receptor (hNpr1) antagonism - Primary qHTS; Atrial natriuretic peptide receptor 1 (Homo sapiens), P16066; 1.6% of 76,000 active; HEK293 hNpr1 GloSensor cGMP, ANP-stimulated luminescence; AID 1347048, 2019; Potency, µM (doses to about 46.3 µM), for the others: top-dose activity change, negative = inhibition, hits mostly inhibitors; calls by dose curve; also: nearly all actives have a fitted effect of over 60% in size
#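 HEK293 cells stably expressing human Npr1 and cGMP GloSensor pGS-40F, loaded 2 h with 2% GloSensor reagent, given compound 30 min at room temperature. Luminescence read before and 20 min after 0.1 nM hNppA.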
# GPT2 inhibitor = Primary qHTS assay for inhibitors of Glutamate pyruvate transaminase 2 (GPT2). Alanine aminotransferase 2 (Homo sapiens), Q8TD30. 0.25% of 100,000 active. Recombinant GPT2, coupled pyruvate oxidase/HRP Amplex Red fluorescence. Potency, µM (titrated, usually from 57.7 µM), for the others: at the top dose activity change, negative = inhibition, hits mostly inhibitors. AID 1671188, 2021; also: nearly all actives have a fitted effect of over 60% in size
#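 Fluorescence of coupled pyruvate oxidase/HRP/Amplex Red system (50uM Amplex, 30 min, dark) reports pyruvate formed by GPT2. Enzyme reaction: 10ng/uL GPT2, 2mM L-alanine, 250uM a-KG, 30 min room temperature, pH 7.5; 50uM AOA control.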
# Luciferase inh = Firefly luciferase inhibition profiling of diverse chemical library using quantitative high-throughput screening; Luciferin 4-monooxygenase (Photinus pyralis), P08659; purified P. pyralis luciferase, luminescence, biochemical; Potency, µM (highest dose often 115 µM), most hits filed as inhibitors; 2.5% of 76,000 active; AID 1347043, 2019; also: nearly all actives have a fitted effect of over 65% in size
# Target sequence (P08659 whole entry, looked up): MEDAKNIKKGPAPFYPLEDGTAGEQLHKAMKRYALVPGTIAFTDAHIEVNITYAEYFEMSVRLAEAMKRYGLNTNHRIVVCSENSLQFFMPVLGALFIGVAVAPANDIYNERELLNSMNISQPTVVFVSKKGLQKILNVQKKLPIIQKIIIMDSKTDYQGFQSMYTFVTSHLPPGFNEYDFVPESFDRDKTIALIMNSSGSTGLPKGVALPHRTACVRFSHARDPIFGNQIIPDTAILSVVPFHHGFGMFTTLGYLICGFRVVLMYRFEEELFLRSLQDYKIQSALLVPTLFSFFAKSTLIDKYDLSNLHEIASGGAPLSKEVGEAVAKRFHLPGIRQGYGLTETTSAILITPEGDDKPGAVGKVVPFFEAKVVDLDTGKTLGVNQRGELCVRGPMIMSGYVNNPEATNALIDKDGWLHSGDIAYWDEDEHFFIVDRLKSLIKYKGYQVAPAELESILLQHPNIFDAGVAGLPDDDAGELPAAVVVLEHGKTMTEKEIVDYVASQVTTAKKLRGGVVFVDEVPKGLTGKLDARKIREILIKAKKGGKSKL
#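 FLuc 10nM, D-luciferin 10uM, ATP 10uM, Mg acetate 10mM, Tris acetate pH 7.5, Tween/BSA; cpd qHTS; enzyme added last; CCD luminescence.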
# HEK293 tox = Cytotoxic Profiling in HEK 293 Cell Line of Diverse Libraries Using Quantitative High-Throughput Screening; HEK 293 viability, ATP luminescence (CellTiter-Glo), 48-72 h; Potency, µM (titrated, usually from 115 µM), without a hit: top-dose activity change, negative = cytotoxicity, most hits filed as inhibitors; 6.6% of 94,000 active; AID 1345083, 2018; also: nearly all actives have a fitted effect of over 60% in size
#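 HEK 293 cells seeded at 250 cells/well were exposed to compound for 48 or 72 hr at 37 degree Celsius. Viability taken as ATP content by CellTiter-Glo luminescence.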
# Starred values were filed as active, the others as inactive; i = inactive; ? = inconclusive; nt = not tested or not shown; [ ] = remark or other dose. Sampled rows, rich in hits. Any-hit rate of the full collection: about 10%. Unless noted, calls follow the shape of the dose curve; as a rule, active = well fitted curve in the direction sought with a large enough effect; inconclusive = small, poorly fitted or top-dose-only effect, or another doubt; inactive = no such curve, though single readings can be large; an effect the other way counts as inactive or inconclusive. % is scaled to controls: 0 for no effect and ±100 for the full control effect; potency is read from the fitted curve at half-maximal effect.
SMILES,NIH3T3 tox,hNpr1 antagonist,GPT2 inhibitor,Luciferase inh,HEK293 tox
O=C(Nc1ccc2c(c1)OCCO2)N1CCCC1c1nc(CCOCC2CCCC2)no1 (configuration not stated),-22.9%,0.0%,i,?,?
CC(C)Cc1cnc(C2CCCN(C(=O)OC(C)(C)C)C2)[nH]1 (configuration not stated),89.1µM*,nt,4.6%[88.5 µM],nt,?
O=C(NCc1ccccc1)c1ccccc1OC1CN(Cc2ccc(F)c(F)c2)C1,39.8µM*,-13.4%,i,i,?
O=C1Cc2c(-c3ccccc3Cl)n[nH]c2CN1Cc1ccccn1,79.4µM*,3.7%[70.6 µM],-16.3%[88.5 µM],i,-13.3%[172 µM]
CCCN1Cc2ccccc2NC(=O)C12CCNC2 (configuration not stated),i,nt,i,nt,i
CC(C)C(=O)Nc1ccc(C2(C(=O)NCc3cccs3)CCCCC2)cc1,31.6µM*,5.7%,i,i,?
Cc1cc(Cl)ccc1-n1nc(C)c([C@@H]2C=C[C@@H](NC(=O)CCC(=O)O)C2)c1C,0.7%[138 µM],0.9%[70.6 µM],3.7%[88.5 µM],39.8µM*,-3.5%[172 µM]
O=C([C@@H]1C[C@H](Oc2ccccc2)CN1C(=O)CC1CCCC1)N1CCCC1,31.6µM*,0.2%,?,i,i
COc1cc(CN(C)C(=O)c2c(C)noc2-c2cccc(F)c2)cc(OC)c1OC,?,1.3%,-3.9%,i,44.7µM*
CC1(C(=O)NC2CCOCC2)CCc2cnc(Nc3ccccc3)nc21 (configuration not stated),?,-0.3%[70.6 µM],4.1%[88.5 µM],i,100µM*
COc1ccc(Cn2c(=O)c(C(=O)NCc3cccc(C(F)(F)F)c3)nc3cccnc32)cc1,?,nt,i,nt,?
O=C(Cc1ccccc1)NCC1CN(Cc2cccc(Cl)c2)CC12CN(c1ccccc1)C2 (configuration not stated),?,-2.9%,0.3%,i,?
CN1CCCN(S(=O)(=O)c2ccc3c(c2)OCCO3)c2ccccc21,?,-12.5%,-0.3%,i,31.6µM*
O=S(=O)(N[C@H]1CO[C@H]2[C@@H]1OC[C@@H]2n1cc(CC2CCCCC2)nn1)c1cccs1,?,-26.2%,-7.9%,i,79.4µM*
O=C(c1ccc(-c2ncc3cnc(-c4ccccc4)cn23)cc1)N1CCS(=O)(=O)CC1,?,-2.0%[70.6 µM],2.2%[88.5 µM],i,4.9%[172 µM]
O=C(NCC(F)(F)F)c1ccc2nc(-c3ccncc3)oc2c1,?,nt,i,nt,?
CCOc1cccc2c1OC[C@@H]1CN(CCC#N)C(=O)CCN(C(=O)c3ccc(C)cc3)[C@H]21,?,nt,nt,nt,-25.3%
Cc1nc(CN2CC3(CCN(C)C3)c3cc(C(=O)NCc4cccs4)ccc32)cs1 (configuration not stated),79.4µM*,-4.5%[70.6 µM],i,i,?
COc1ccc(C(=O)N2CCC(Oc3ccc(-c4noc(C5CC5)n4)cc3)C2)cn1 (configuration not stated),?,nt,-15.6%,nt,35.5µM*
CC(=O)Nc1cccc(-c2ccc3c(n2)CN(Cc2ccccc2)C(=O)CO3)c1,?,-0.4%[70.6 µM],-4.6%[88.5 µM],i,?
COc1ccc(NC(=O)N2CCC(Oc3ccc(-c4noc(C5CC5)n4)cc3)C2)cc1 (configuration not stated),-20.8%,?,-6.3%,?,?
CN1CCC(N(Cc2ccccc2)[C@@H]2C[C@@H]3CO[C@H](c4ccccc4)C[C@@H]3C2)CC1,14.1µM*,nt,nt,nt,?
CC(=O)N1CCN(C(=O)c2cn3cc(-c4ccc(C(F)(F)F)cc4)sc3n2)CC1,?,nt,4.1%,nt,?
O=C(c1ccc(Cl)cc1)N1CCc2sc(C(=O)N3CCOCC3)cc2C1,?,0.2%,i,i,?
COc1cccc(Nc2ccc3c(n2)C(C)(C(=O)NC2CCN(C)CC2)CN(C)C3)c1 (configuration not stated),?,-2.0%[70.6 µM],-3.0%[88.5 µM],i,-21.8%[172 µM]
SMILES,NIH3T3 tox,hNpr1 antagonist,GPT2 inhibitor,Luciferase inh,HEK293 tox
COc1ccc(C(=O)NC[C@@H]2C=C(C)[C@H](CC(=O)O)C[C@H]2C(C)C)cc1,35.5µM*,1.7%[70.6 µM],i,i,-6.9%[172 µM]
CC#CCn1cc2c3c(cccc31)[C@H](CC(C)C)N[C@H](C(=O)N1CCN(C)CC1)C2,89.1µM*,1.9%[70.6 µM],-4.5%[88.5 µM],i,?
CC(C)C(=O)N1CCCC(c2noc(COc3ccccc3F)n2)C1 (configuration not stated),-19.8%,10.5%,-3.0%,39.8µM*,?
Cn1ncc2c(C(=O)NCc3ccc4c(c3)OCO4)cc(-c3ccccc3)nc21,?,nt,i,nt,?
O=C(Cc1ccccc1)NCC1CN(Cc2ccc3[nH]ccc3c2)CC12CN(c1ccccc1)C2 (configuration not stated),22.4µM*,-5.5%,-1.9%,i,39.8µM*
CC(C)CNc1ccc2c(n1)C(C)(C(=O)Nc1ccncc1)CN(Cc1ccccc1)C2 (configuration not stated),22.4µM*,-16.2%[70.6 µM],-12.2%[88.5 µM],i,31.6µM*
Cn1cc(C(=O)N2CCOc3c(O)cc(-c4csc5ccccc45)cc3C2)cn1,?,-17.3%,i[11.5 µM],i,25.1µM*
CN(C)c1cccc(C(=O)NC2CCCN(c3cc(-c4ccc(Cl)cc4)[nH]n3)C2)c1 (configuration not stated),?,-18.6%,i,?,?
Cn1nc(C(=O)N2CCC[C@H](n3c(=O)n(CC4CC4)c4cccnc43)C2)c2ccccc21,?,nt,i,nt,31.6µM*
COc1ccc2cc(C3CN(CCC(=O)NC(C)(C)C)CCO3)ccc2c1 (configuration not stated),?,?,i[11.5 µM],?,44.7µM*
CN1CCC2(C1)CN(Cc1ccccc1)c1ccc(C(=O)NC3CCCCC3)cc12 (configuration not stated),?,-1.2%[70.6 µM],i,i,79.4µM*
Cc1ccc(-c2cn3c(n2)CO[C@@H](CNCc2ccccc2Cl)C3)cc1,89.1µM*,?,-10.0%[88.5 µM],i,89.1µM*
O=c1n(-c2ccc([N+](=O)[O-])cc2)nc2n1CCN(CC1CC1)C2,?,?,-12.2%[88.5 µM],?,35.5µM*
Cc1cc(Cn2cc3c4c(cccc42)[C@H](CC(C)C)N[C@H](C(=O)NCc2ccco2)C3)no1,28.2µM*,-2.8%,?,i,39.8µM*
Nc1cccn2nc(-c3ccccc3)nc12,?,-14.6%,-0.7%,15.8µM*,-18.0%
O=C(c1ccc(Cl)cc1)N1CC2(CCN(Cc3c[nH]c4ccccc34)CC2)Cc2ccccc21,11.2µM*,nt,-10.5%,nt,20µM*
Fc1ccc2c(c1)nc1n2[C@@H](CNCc2ccccn2)COC1,?,-7.5%[70.6 µM],4.9%[88.5 µM],i,?
